Inconclusive results are not listed. Activity calls are given as the source filed them. Unless noted, the call rests on the fitted dose curve; in most records, active means well fitted curve in the direction sought with a large enough effect; inconclusive means small, poorly fitted or top-dose-only effect, or another doubt; inactive means no such curve, though single readings can be large; an effect the other way counts as inactive or inconclusive.
Experiments:
[1] = Cell Viability - MRC5 (AID 434; calls by dose curve;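 further: potency means the concentration at half of the fitted maximal effect; cells exposed to compound for 40 hours at 37 °C; potency reflects cytotoxicity seen as loss of intracellular ATP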); settings: MRC5 lung fibroblast viability, qHTS
Procedure, shortened: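 qHTS cytotoxicity in human lung fibroblast MRC5 cells; 40 hr treatment, 37 °C; cellular ATP by luciferase luminescence; DMSO = 0%, 100 uM tamoxifen = 100% inhibition; Hill-fit AC50.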

[2] = biological target: Mitogen-activated protein kinase 10 (Mus musculus) (UniProt Q61831); test: JNK3 AlphaScreen Assay (AID 530; active means well fitted curve in either direction with a large enough effect, not every such curve was filed as active;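 further: kinase came from lysate of stimulated human HepG2 cells; signal reports phosphorylation of biotinylated GST-cJun 1-79 at Ser73 with 10 µM ATP; series mostly up to about 57 µM; on the % scale 0 is the no-effect control and ±100 the full control effect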)
Procedure, shortened: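 Compound titrations were preincubated 15 minutes at room temperature with substrate, antibody and pre-activated JNK3-containing HepG2 lysate. Reactions were started with 10 uM ATP and stopped with EDTA-containing bead buffer for AlphaScreen detection.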

[3] = Cell Viability - Renal Proximal Tubule (AID 545);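 further: cells exposed to compound for 40 hours; 0% = DMSO only and -100% = 100 µM tamoxifen; nearly all actives have a fitted effect of over 40% in size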
Procedure, shortened: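 Cytotoxicity is scored as a concentration-dependent drop in cellular ATP in primary rat renal proximal tubule cells exposed for 40 hr. AC50 derives from Hill modelling.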

[4] = Cellular Toxicity (caspase-3) HepG2 (AID 654);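 further: cells exposed to compound for 16 hours before reading; 0% = DMSO alone and 100% = caspase signal from 100 µM tamoxifen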
Procedure, shortened: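 HepG2 cells (1500/well) were treated 16 h at 37 °C in complete medium, then caspase 3/7 activity was read by Caspase-Glo luminescence. Data were normalized to DMSO and 100 uM tamoxifen; AC50 came from Hill-equation fits of qHTS concentration-response.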

[5] = Cellular Toxicity (caspase-3) SHSY5Y (AID 657)
Procedure, shortened: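 Cells plated and incubated 5 h at 37 °C, dosed over a concentration range, incubated 16 h, then given Caspase-Glo 3/7 reagent for 1 h at room temperature before luminescence reading. Staurosporine (10 uM) defined full stimulation.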

[6] = Cellular Toxicity (caspase-3) H-4-II-E (AID 663); settings: Potency: caspase-3 activation;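 further: cells exposed to compound for 16 hr before readout; 0% = DMSO basal and 100% = 100 µM tamoxifen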
Procedure, shortened: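 Apoptosis induction is scored as increased luminescence from caspase 3/7 substrate cleavage in rat hepatoma H-4-II-E cells exposed to compound for 16 hr. Activity is scaled between DMSO and 100 uM tamoxifen.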

[7] = Cellular Toxicity (caspase-3) N2a (AID 665);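 further: compound exposure lasted 16 h at 37 °C before readout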
Procedure, shortened: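 Mouse N2a neuroblastoma cells, 1500 per well, treated 16 h at 37 °C in complete medium; caspase-3/7 activity by Caspase-Glo luminescence after 1 h. Normalized to DMSO and 10 uM staurosporine; AC50 from Hill fits.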

[8] = Cell Viability - LYMP2-001 (AID 921);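 further: series mostly up to about 92 µM; 0% = DMSO only and full inhibition = tetraoctylammonium bromide control wells; nearly all actives have a fitted effect of over 70% in size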
Procedure, shortened: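 qHTS, 1536-well; lymphoblastoid cells, 24 hr compound, 37 C; ATP by CellTiter-Glo, 30 min RT; luminescence; Hill-fit AC50.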

[9] = MultiTox-Fluor Cytotoxicity Assay - LYMP1-003 - Dead Cells (AID 961);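 further: 0% = DMSO and 100% = tetraoctylammonium bromide; nearly all actives have a fitted effect of over 70% in size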
Procedure, shortened: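 Acute toxicity is scored as increased dead-cell protease activity in human lymphoblastoid LYMP1-003 cells after 16 h compound exposure in complete culture medium. Activity is normalized to DMSO basal and 15 uM tetraoctylammonium bromide as full response.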

[10] = Cell Viability - LYMP1-003 - Assay at 24 hr (AID 963);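 further: plate controls were DMSO only for no effect and tetraoctylammonium bromide positive control for full effect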
Procedure, shortened: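 Human lymphoblastoid LYMP1-003 cells, 2500/well, treated 24 h at 37 C in complete medium. Viability read as intracellular ATP by CellTiter-Glo luminescence after 30 min at room temperature; AC50 from Hill-equation fits of qHTS concentration-response.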

[11] = Cell Viability - LYMP1-003 - Assay at 40 hr (AID 964); further: series mostly up to about 92 µM; on the % scale 0 is the no-effect control and ±100 the full control effect; nearly all actives have a fitted effect of over 60% in size
Procedure, shortened: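 LYMP1-003 human lymphoblastoid cells, 2500/well, preincubated 5 h at 37 C, then treated with compound for 40 h at 37 C. Intracellular ATP read by CellTiter-Glo luminescence after 30 min at room temperature; AC50 from Hill-equation fits.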

[12] = Cell Viability - LYMP2-009 (AID 968);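 further: series mostly up to about 92 µM; 0% = DMSO alone and the full-kill end = tetraoctylammonium bromide at 92 µM; nearly all actives have a fitted effect of over 55% in size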
[13] = Cell Viability - LYMP2-021 (AID 974);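 further: compound exposure lasts 24 hours at 37 °C; on the % scale 0 is the no-effect control and ±100 the full control effect; nearly all actives have a fitted effect of over 55% in size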
Procedure, shortened: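 Human lymphoblastoid LYMP2-021 cells, 2500/well in complete medium, treated 24 hours at 37 C. Intracellular ATP by CellTiter-Glo luminescence (30 min, RT); AC50 from Hill fits of concentration-response.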

[14] = Cell Viability - LYMP2-006 (AID 978); further: series mostly up to about 92 µM; on the % scale 0 is the no-effect control and ±100 the full control effect; nearly all actives have a fitted effect of over 60% in size
Procedure, shortened: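 Concentration-dependent loss of intracellular ATP in a human lymphoblastoid line after 24 hr treatment at 37 C was measured by CellTiter-Glo luminescence, with AC50 values obtained from standard Hill-equation modelling.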

[15] = Cell Viability - LYMP2-008 (AID 980); further: on the % scale 0 is the no-effect control and ±100 the full control effect; nearly all actives have a fitted effect of over 60% in size
Procedure, shortened: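 LYMP2-008 lymphoblastoid cells (2500/well) plated 5 h, then treated 24 h at 37 C in complete medium. Viability read as intracellular ATP by CellTiter-Glo luminescence after 30 min at room temperature; AC50 from Hill fits.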

[16] = Cell Viability - LYMP2-018 (AID 985);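 further: compound exposure lasted 24 hr at 37 °C; plate controls were DMSO only for no effect and tetraoctylammonium bromide at 92 µM for full effect; nearly all actives have a fitted effect of over 50% in size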
Procedure, shortened: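 Human lymphoblastoid LYMP2-018 cells, 2500/well, settled 5 hr at 37 C then exposed to compound 24 hr at 37 C; intracellular ATP measured by CellTiter-Glo luminescence. AC50 from Hill-equation concentration-response fits.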

[17] = Cell Viability - LYMP1-002 - Assay at 24 hr (AID 993); further: on the % scale 0 is the no-effect control and ±100 the full control effect
Procedure, shortened: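 Human lymphoblastoid LYMP1-002 cells (2500/well) treated 24 h at 37 °C; viability as intracellular ATP by CellTiter-Glo luminescence. Tetraoctylammonium bromide as positive control; AC50 from Hill-equation fits of qHTS concentration-response.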

[18] = qHTS assay for environmental chemicals that activate the Aryl hydrocarbon Receptor (AhR) signaling pathway (AID 651777); settings: 1A2-DRE human hepatoma cells, luciferase, 24 h; activation: active compounds read high; further: % of control where 0% means no effect; nearly all actives have a fitted effect of over 15% in size
Procedure, shortened: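 Human hepatoma 1A2-DRE cells, stably carrying a dioxin response element and CYP1A2 promoter driving luciferase, were exposed to compounds for 24 hr at 37 C and 5% CO2. Luciferase signal was then read after 30 min One-Glo at room temperature.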

[19] = qHTS assay for small molecule activators of the human pregnane X receptor (PXR) signaling pathway (AID 720659; call rule not given here; further: 0% is about no effect)
[20] = Cellular Toxicity (caspase-3) Renal Proximal Tubule (AID 667);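 further: cells exposed to compound for 16 hours at 37 °C before detection; 0% = DMSO basal and 100% = 10 µM staurosporine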
Procedure, shortened: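 In qHTS format, rat primary proximal tubule cells seeded at 1000 per well are exposed to compounds for 16 hours at 37 °C. An increase in Caspase-Glo 3/7 luminescence indicates caspase activation.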

O=C(O)C(Cl)(Cl)Br
inactive: Potency [1] > 92 µM | Potency [2] | outcome [3] | outcome [4] | outcome [5] | Potency [6] | outcome [7] | Potency [8] | Potency [9] | outcome [10] | Potency [11] | Potency [12] | Potency [13] | Potency [14] | Potency [15] | Potency [16] | Potency [17] | activation [18] 0.0306% | outcome [19]

C=COC(C)=O
inactive: Potency [1] > 92 µM | Potency [2] | outcome [3] | Potency [6] | outcome [7] | Potency [8] | outcome [10] | Potency [11] | Potency [12] | Potency [13] | Potency [15] | Potency [16] | Potency [17] | activation [18] 1.36% | outcome [19]

Oc1ccc(Cl)c(Cl)c1
inactive: Potency [2] | outcome [3] | outcome [4] | outcome [5] | Potency [6] | outcome [20] | Potency [8] | Potency [9] | outcome [10] | Potency [11] | Potency [13] | Potency [14] | Potency [16] | Potency [17] | activation [18] 1.35% | outcome [19]

Cl/C=C/CCl
inactive: Potency [1] > 92 µM | Potency [2] | outcome [3] | outcome [4] | outcome [5] | Potency [6] | outcome [7] | outcome [20] | Potency [8] | Potency [9] | outcome [10] | Potency [11] | Potency [13] | Potency [14] | Potency [15] | Potency [16] | Potency [17] | outcome [19]

CCCCCc1cc(O)cc(O)c1
inactive: Potency [1] > 92 µM | Potency [2] | outcome [3] | outcome [4] | outcome [5] | Potency [6] | outcome [7] | outcome [20] | Potency [8] | outcome [10] | Potency [11] | Potency [12] | Potency [13] | Potency [14] | Potency [15] | Potency [16] | Potency [17] | activation [18] 9.87% | outcome [19]

COc1cc(-c2ccc(N)c(OC)c2)ccc1N
inactive: outcome [3] | outcome [4] | outcome [5] | Potency [6] | outcome [7] | outcome [20] | Potency [8] | outcome [10] | Potency [11] | Potency [12] | Potency [15] | Potency [16] | Potency [17]

CCCCC(=O)Cl
inactive: Potency [1] > 92 µM | Potency [2] | outcome [3] | outcome [5] | Potency [6] | outcome [20] | Potency [8] | Potency [9] | outcome [10] | Potency [11] | Potency [12] | Potency [13] | Potency [14] | Potency [15] | Potency [16] | Potency [17] | outcome [19]

From PubChem BioAssay (NCATS)
